# In all, about 110,000 compounds were measured (“z-score”: median about -0.1, highest 2% from about 2 on). The list comes from a sample in which the highest values are over-represented; it also holds similar structures and randomly drawn compounds. Activity calls are given as the source filed them.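 Rule for the calls: active = z-score in the third read window above 3 or below -3; inactive = the rest.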
# Biological target: Metabotropic glutamate receptor 8 (Rattus norvegicus) (UniProt P70579)
# Assay: rat mGluR8 modulators via GIRK flux, primary screen, cell-based, thallium flux, HTS (AID 488969)
# Conditions: HEK293 rat mGluR8, GIRK (G protein-gated inwardly rectifying potassium channel) thallium flux, FluoZin2; at 10 µM; stronger effect = higher value; submaximal glutamate (EC20) added with thallium
# Sequence of Metabotropic glutamate receptor 8 (Rattus norvegicus) (P70579 whole entry, looked up): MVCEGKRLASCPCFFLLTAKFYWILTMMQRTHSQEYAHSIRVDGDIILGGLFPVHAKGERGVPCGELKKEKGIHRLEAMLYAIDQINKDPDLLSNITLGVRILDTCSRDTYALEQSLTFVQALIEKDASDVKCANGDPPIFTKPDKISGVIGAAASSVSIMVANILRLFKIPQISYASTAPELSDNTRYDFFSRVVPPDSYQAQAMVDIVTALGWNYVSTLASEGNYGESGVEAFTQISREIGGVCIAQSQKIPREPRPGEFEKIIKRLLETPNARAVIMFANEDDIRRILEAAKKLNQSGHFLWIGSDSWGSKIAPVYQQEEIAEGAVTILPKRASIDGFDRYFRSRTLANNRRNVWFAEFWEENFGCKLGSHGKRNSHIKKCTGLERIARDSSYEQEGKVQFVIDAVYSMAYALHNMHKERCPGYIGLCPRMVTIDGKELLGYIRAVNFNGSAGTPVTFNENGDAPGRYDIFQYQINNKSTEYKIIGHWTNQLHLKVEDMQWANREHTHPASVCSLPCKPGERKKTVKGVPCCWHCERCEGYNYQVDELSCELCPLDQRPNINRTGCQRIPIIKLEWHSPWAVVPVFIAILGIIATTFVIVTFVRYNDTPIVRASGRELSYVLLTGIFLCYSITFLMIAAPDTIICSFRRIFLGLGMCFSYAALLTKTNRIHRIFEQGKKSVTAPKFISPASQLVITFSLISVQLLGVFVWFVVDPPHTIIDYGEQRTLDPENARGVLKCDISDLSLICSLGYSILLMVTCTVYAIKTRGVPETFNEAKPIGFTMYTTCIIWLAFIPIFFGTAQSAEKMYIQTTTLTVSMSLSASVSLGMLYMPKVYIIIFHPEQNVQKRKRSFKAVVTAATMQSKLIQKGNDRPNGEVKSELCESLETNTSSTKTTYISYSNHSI
row,Structure (SMILES),z-score
1,CC(C)CNC(=S)NNC(=O)c1ccco1,-0.0344
2,CCC(=O)Nc1nnc(CSCc2ccc(F)cc2)s1,0.0266
3,COC(=O)c1ccccc1Oc1nc(Cl)cc(OC)n1,-0.22
4,Cc1nn2c([nH]c(=O)c3ccccc32)c1C=O,0.184
5,O=C(Nc1ccccc1C(=O)O)c1cccc(F)c1,-0.262
6,Cc1[nH]n(-c2ccccc2)c(=O)c1C=Nc1cnc2ccccc2c1,0.416
7,CN(C)c1ccc(C2N(c3ccc(Cl)cc3)C(=O)C3CCCN32)cc1 (stereo unspecified),-0.129
8,Cc1[nH]nc2c1C(c1ccccc1F)NC2=O (stereo unspecified),2.74
9,CCC(=O)NC(=S)Nc1ccccc1C(=O)OC,-0.308
10,O=C(CSc1nnc(-c2cnccn2)n1Cc1ccco1)c1ccccc1,2.15
11,O=C(Nc1nnc(-c2ccc(Cl)cc2)o1)Nc1ccccc1Cl,1.85
12,CC(C)C(=O)NCCSc1c[nH]c2ccccc12,-0.143
13,Cc1ccc(C2CC2c2n[nH]c(=S)n2-c2ccc(Cl)cc2)cc1 (stereo unspecified),2.95
14,CCN(CC)S(=O)(=O)c1ccc2c(c1)nc(CCC(=O)Nc1cccc(C(F)(F)F)c1)n2CC,-0.277
15,COc1ccc(C(=O)NC(=S)N2CCN(c3ccc([N+](=O)[O-])cc3)CC2)cc1,0.274
16,CCCCn1c(SCC(=O)/C(C#N)=C(\C)N)nc2ccccc2c1=O,5.63 (active)
17,CC(=O)Oc1c(C(=O)c2nnc(C)o2)c(=O)n(C)c2ccccc12,-0.074
18,Cc1ccc(Nc2cc(C)nn2-c2nc(C)cc(=O)[nH]2)cc1,16.4 (active)
19,CC(C)CC(NS(=O)(=O)c1ccc2c(c1)oc(=O)n2C)C(=O)NC1CCCc2ccccc21 (stereo unspecified),5.09 (active)
20,CC(Oc1ccc(Cl)cc1)C(=O)NNC(=S)NC(=O)c1ccco1 (stereo unspecified),5.62 (active)
21,CC(C)(CO)Nc1nc(N2CCCC2)nc(N2CCCC2)n1,2.09
22,O=[N+]([O-])c1ccc(NC(=S)N2CCN(c3ccc(F)cc3)CC2)cc1,-0.0841
23,CC(=O)NC(c1cccs1)c1cc([N+](=O)[O-])c2cccnc2c1O (stereo unspecified),-1.44

row,Structure (SMILES),z-score
1,N#Cc1c(N2CCN(C(=O)c3ccccc3Cl)CC2)nc(-c2ccccc2)c2c1CCCC2,-0.453
2,CCOc1ccc2nc(NC(=O)CN3CCN(C)CC3)sc2c1,0.433
3,CC1CCN(c2ccccc2NC(=S)NC(=O)c2ccco2)CC1,3.89 (active)
4,Cc1ccc(-n2[nH]c(C)c(C=Nc3ccc(S(=O)(=O)Nc4nccs4)cc3)c2=O)cc1,-0.363
5,CCC(=O)NCC(=O)OCC(=O)c1ccccc1,-0.0257
6,CC(=O)c1c(C)[nH]c(C(=O)CSc2nnc(-c3ccccc3)o2)c1C,-0.229
7,COc1ccc2nc(NC(=O)CN3CCN(C)CC3)sc2c1,0.194
8,Cc1cc(-c2n[nH]c(=S)n2/N=C/C(Cl)=C/c2ccccc2)n[nH]1,-0.527
9,CCSc1nnc(NC(=O)c2cccc3ccccc23)s1,-0.316
10,CCC(C)N=C1SCC(C)(/C=N/O)S1 (stereo unspecified),-0.0708
11,Cc1nc2ccc(NS(=O)(=O)c3ccc(C)c(C)c3)cc2s1,-0.187
12,COc1ccc(C2C(C(N)=O)=C(C)Nc3nc(-c4ccccc4)nn32)cc1OC (stereo unspecified),0.875
13,OCCN1CCN(Cc2cc(Cl)c3cccnc3c2O)CC1,0.225
14,O=C1c2ccccc2C(=O)N1CC1=CCS(=O)(=O)C1,0.399
15,O=C(Cn1nnc(-c2ccccc2)n1)NCc1ccco1,0.185
16,Cc1ccccc1C(=O)NNC(=S)NC(=O)COc1ccccc1,4.25 (active)
17,O=[N+]([O-])c1ccccc1-c1cc(-c2ccccc2O)n[nH]1,-0.676
18,CC(C)CC(=O)Nc1nnn(C)n1,0.332
19,COC(=O)CSc1nnc(-c2cccnc2)n1-c1cccc(OC)c1,0.978
20,Cc1ccccc1NC(=S)NC(C)CCc1ccccc1 (stereo unspecified),0.22
21,Cc1ccc(NC(=O)C(=O)NNC(=O)c2ccccc2C)cc1Cl,-0.171
22,CC1(C)Cc2ccccc2-c2nnc(SCC(=O)N3CCN(c4ccccc4)CC3)n21,3.2 (active)
23,C=CCNC(=S)NNC(=O)COc1c(Cl)cc(Cl)cc1Cl,0.71

row,Structure (SMILES),z-score
1,CCCN1C2=C(C(=O)CCC2)C(c2ccc(F)cc2)C2=C1c1ccccc1C2=O (stereo unspecified),-0.266
2,Cc1ccc(-c2noc(CCC(=O)NCCN3CCOCC3)n2)cc1,-0.472
3,CCc1nc(SCC(=O)Nc2c(C)nn(C)c2C)c2cnn(-c3ccccc3)c2n1,-0.873
4,CCOc1ccc(-c2nnn(CC(=O)c3cc(OC)ccc3OC)n2)cc1,1.52
5,Cc1cccc(OCC(=O)Nc2ccccc2N2CCCCC2)c1,0.378
6,CNc1nc(Cl)nc(NC(C)(C)C)n1,7.77 (active)
7,O=C(CCCOc1ccc(Cl)cc1Cl)N/N=C\C1CCCCC1,-0.118
8,Cn1c(N2CCOCC2)nc2c1c(=O)n(Cc1ccc(Cl)cc1)c(=O)n2C,-0.42
9,CCC(=O)Nc1ccc2c(c1)ncn2-c1ccc(OC)cc1,2.82
10,CC1CCN(CCn2c(=S)[nH]c3ncccc3c2=O)CC1,4.47 (active)
11,CCOc1cc(C2C(C#N)=C(N)Oc3n[nH]c(C)c32)ccc1OCCN1CCOCC1 (stereo unspecified),-0.102
12,Cc1ccc(NC(=S)NNC(=O)C2CC2c2ccc(C)cc2)cc1 (stereo unspecified),1.64
13,CC(CN1CCOCC1)OC(=O)C(C)(c1ccccc1)c1ccccc1 (stereo unspecified),0.383
14,CSc1nc2ccccc2cc1/C=C(\C#N)c1cccc(Cl)c1,0.938
15,Cc1cccc(C)c1OCC(O)CN1CCC(CN2C(=O)c3cccc4cccc(c34)C2=O)CC1 (stereo unspecified),2.99
16,CCN(/N=C/c1cccs1)c1cc(=O)n(C)c(=O)[nH]1,-0.0804
17,Cc1nnc(SCc2nc(N)nc(Nc3ccccc3)n2)s1,-0.209
18,c1ccc2c(N3CCCCC3)nc(N3CCCC3)nc2c1,0.2
19,O=C1c2cccc3cccc(c23)C(=O)N1c1ccc2ncccc2c1,-0.261
20,COc1ccc2[nH]c(C)c(C(=O)CN3CCOCC3)c2c1,0.0884
21,CS(=O)(=O)c1ccc2nc(NC(=O)Nc3ccc(Cl)c(Cl)c3)sc2c1,3.23 (active)
22,COc1ccc(C(=O)NC(=S)NC(C)C)cc1Br,1.79
23,COC(=O)c1ccc(Cl)c(NC(=O)CN(c2ccc(OC)cc2)S(=O)(=O)c2ccccc2)c1,-0.285

row,Structure (SMILES),z-score
1,CCN(CC)CCCn1c(=S)[nH]c2cc(Cl)ccc2c1=O,4.1 (active)
2,CCCCNC(=S)N/N=C/c1cc(C)ccc1C,1.48
3,CC(C)(C)c1ccc(OCC(=O)NNC(=O)CCc2ccccc2)cc1,0.639
4,CC(=O)NCC(=O)N(c1ccccc1)C1(C(=O)NC2CCCCC2)CCCCC1,0.432
5,CCOC(=O)c1c(C)n(C)c2ccc(O)c(CN3CCN(C)CC3)c12,0.0797
6,CSC1=N/C(=C\c2ccc(Br)o2)C(=O)S1,3.73 (active)
7,CC1CCCN(S(=O)(=O)c2ccc(C(=O)Nc3nnc(-c4ccccc4Cl)o3)cc2)C1 (stereo unspecified),3.98 (active)
8,CCC(C(=O)OCC(=O)Nc1ccc(Cl)c(S(=O)(=O)N(C)C)c1)c1ccccc1 (stereo unspecified),-2.23
9,O=C(CN1CCN(C(=S)NC2CCCC2)CC1)Nc1ccc(Oc2ccccc2)cc1,-0.13
10,C=COCCNC(=O)Nc1ccc(Cl)c(Cl)c1,3.37 (active)
11,CCn1c(/C=C2\C(=O)Nc3ccccc32)nc2ccccc2c1=O,-0.221
12,NNC(=O)C=C1CCN(c2ncc(C(F)(F)F)cc2Cl)CC1,0.00385
13,Cc1csc(SCC(=O)Nc2ncc(Cl)c(C)c2Cl)n1,0.185
14,COc1ccc(/C=N/NC(=O)c2ccccc2O)cc1CSc1ccccn1,0.779
15,COC(=O)Nc1snnc1C,-0.189
16,CC1CCCN(C(=O)CN2CCN(C(=O)c3ccco3)CC2)C1 (stereo unspecified),0.124
17,Cc1cccc(-c2noc(CCCC(=O)N3CCOCC3)n2)c1,-0.139
18,COc1ccc(-c2oc3ncnc(NCCN4CCOCC4)c3c2-c2ccc(OC)cc2)cc1,-0.338
19,Cc1cc(C)nc(N2CCCC(C(=O)NCCc3ccccc3F)C2)n1 (stereo unspecified),-0.306
20,CCOC(=O)c1ccc(NC(=O)CCNC(=O)c2ccc([N+](=O)[O-])cc2)cc1,-0.327
21,CCC(=O)NC(=S)NNC(=O)c1ccc(OC)cc1,-0.0696
22,CC(=O)Nc1ccc(S(=O)(=O)NNC(=O)c2cc3c4ccccc4n(C)c3s2)cc1,-0.78
23,Cc1[nH]c2ccccc2c1C(=O)COC(=O)C1CC(=O)N(Cc2ccccc2)C1 (stereo unspecified),-0.363

row,Structure (SMILES),z-score
1,CCCn1c(=O)[nH]c2ccccc21,-0.219
2,O=C(C1CCCN1S(=O)(=O)c1cccc2cccnc12)N1CCN(c2ccccc2)CC1 (stereo unspecified),-0.0642
3,Cc1ccccc1Cn1cc(NC(=O)c2nc3ncccn3n2)cn1,2.77
4,Cc1nc(NC(=S)NC(=O)c2ccccc2)sc1C(=O)N(C)C,-0.185
5,Cc1ccc(C(=O)Oc2ccc(Cl)c3cccnc23)cc1[N+](=O)[O-],0.387
6,CC1CCCC(C)N1C(=O)CSc1nnc(NC(=O)Cc2cccs2)s1 (stereo unspecified),-1.05
7,CCOC(=O)C(C)On1c(-c2cccc(Cl)c2)nc2ccc([N+](=O)[O-])cc21 (stereo unspecified),0.66
8,COCCN(C(=O)Cc1cccs1)C(C(=O)NCc1ccc(OC)cc1)c1ccc(OC)cc1 (stereo unspecified),-0.202
9,Cc1ccc(-n2[nH]c(C)c(/C=N/c3ccccn3)c2=O)cc1,6.24 (active)
10,Cc1cc(NS(=O)(=O)c2ccc(NC(=O)c3cc(-c4ccccc4Cl)nc4ccccc34)cc2)no1,-1.51
11,CCCCOC(=O)c1ccc(NC(=O)c2ccccc2OC)cc1,-0.0471
12,Cc1nn(Cc2ccccc2)c(C)c1NC(=O)CCC(=O)O,-0.119
13,COc1ccc(C2c3ccc4ccccc4c3Oc3ncn(Cc4ccco4)c(=N)c32)cc1OC (stereo unspecified),0.46
14,CCOC(=O)C1=NNC(C(=O)c2ccc(C)cc2)C1c1ccc(C)cc1 (stereo unspecified),-0.512
15,Cc1cccc(Nc2n[nH]c(C)c2[N+](=O)[O-])c1,0.073
16,COCCCn1c(=N)c(C(=O)NCc2ccc3c(c2)OCO3)cc2c(=O)n3ccccc3nc21,-0.494
17,C=CCN1C(=O)/C(=C2/Sc3ccccc3N2C)SC1=Nc1c(C)n[nH]c1C,3.97 (active)
18,COc1ccc(N(CC(=O)Nc2nccs2)S(=O)(=O)c2c(C)nn(C)c2C)cc1,0.0495
19,CN(C)CCNc1nc2c(c(=O)[nH]c(=O)n2C)n1CCCc1ccccc1,3.35 (active)
